From PubChem BioAssay (NCATS)
Records with an inconclusive call do not appear. The source made the active and inactive calls. The call rests on the fitted dose curve; in most records, active means well fitted curve in the direction sought with a large enough effect; inconclusive means small, poorly fitted or top-dose-only effect, or another doubt; inactive means no such curve, though single readings can be large; an effect the other way counts as inactive or inconclusive.

Assays:
HaCat [1] = assay: Cytotoxic Profiling of Annotated Libraries Using Quantitative High-Throughput Screening (AID 1296008); conditions: Five cell lines viability, CellTiter-Glo ATP luminescence, 48-72 h; max response: stronger effect = lower value; further: nearly all actives have a fitted effect of over 60% in size; on max response: on the % scale 0 is the no-effect control and ±100 the full control effect
Outline: (§1)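 Cells exposed to compounds for 48 or 72 hr at 37 degrees Celsius. Viability read as ATP-coupled luminescence with CellTiter-Glo after 10 min at room temperature.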

KB-3-1 = assay: as above; conditions: Five cell lines viability, CellTiter-Glo ATP luminescence, 48-72 h; max response: stronger effect = lower value
Outline: as §1

NIH3T3 [2] = assay: as above; conditions: Five cell lines viability, CellTiter-Glo ATP luminescence, 48-72 h; max response: stronger effect = lower value
Outline: as §1

HACAT [3] = assay: qHTS assay to identify novel small-molecules to repurpose for Merkel cell carcinoma treatment (AID 1296009); conditions: MCC and control cell lines, CellTiter-Glo viability, 72 h; series mostly up to 44.8 µM; further: nearly all actives have a fitted effect of over 60% in size
Outline: (§2)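 CellTiter-Glo luminescence after 72 hr compound exposure at 37 degree celsius gave cell viability. Libraries NPC and MIPE were run as 8- and 11-point dose responses; RLUs normalized to DMSO (negative) and no-cell (cytotoxicity) controls.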

HEK293T [4] = assay: as above; conditions: MCC and control cell lines, CellTiter-Glo viability, 72 h; at 44.8 µM (top of the series) unless noted
Outline: as §2

NIH3T3 [5] = assay: as above; conditions: MCC and control cell lines, CellTiter-Glo viability, 72 h; at 44.8 µM (top of the series) unless noted
Outline: as §2

C33A = assay: Primary qHTS to identify gynecologic anti-cancer compounds using libraries of approved drugs and bioactive compounds (AID 1345084); conditions: Gynecologic cancer cell panel viability, ATPlite luminescence, 48 h; series mostly up to 57.5 µM; further: on the % scale 0 is the no-effect control and ±100 the full control effect; nearly all actives have a fitted effect of over 55% in size
Outline: (§3)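 Five-concentration response, 48 h; readout is ATP-driven luciferase luminescence.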

CASKI = assay: as above; conditions: Gynecologic cancer cell panel viability, ATPlite luminescence, 48 h; series mostly up to 57.5 µM
Outline: as §3

Es-2 = assay: as above; conditions: Gynecologic cancer cell panel viability, ATPlite luminescence, 48 h; series mostly up to 57.5 µM
Outline: as §3

HeLa = assay: as above; conditions: Gynecologic cancer cell panel viability, ATPlite luminescence, 48 h; series mostly up to 57.5 µM
Outline: as §3

Hek293T [6] = assay: as above; conditions: Gynecologic cancer cell panel viability, ATPlite luminescence, 48 h, control line for the selectivity index; series mostly up to 57.5 µM
Outline: as §3

JEG-3 = assay: as above; conditions: Gynecologic cancer cell panel viability, ATPlite luminescence, 48 h; series mostly up to 57.5 µM
Outline: as §3

OV90 = assay: as above; conditions: Gynecologic cancer cell panel viability, ATPlite luminescence, 48 h; series mostly up to 57.5 µM
Outline: as §3

CAOV3 = assay: as above; conditions: Gynecologic cancer cell panel viability, ATPlite luminescence, 48 h; series mostly up to 57.5 µM
Outline: as §3

O=C(/C=C/c1ccccc1)OC[C@]12O[C@H]1[C@@H](O)[C@@H]1C=CO[C@@H](O[C@@H]3O[C@H](CO)[C@@H](O)[C@H](O)[C@H]3O)[C@@H]12
inactive: outcome (HaCat [1]) | outcome (KB-3-1) | outcome (NIH3T3 [2]) | Potency (HACAT [3]) | outcome (HEK293T [4]) inactive [at 17.4 µM] | outcome (NIH3T3 [5]) inactive [at 17.4 µM] | Potency (C33A) | Potency (CASKI) | Potency (Es-2) | Potency (HeLa) | Potency (Hek293T [6]) | Potency (JEG-3) | Potency (OV90)

O=C(O)Cc1cn(C2OCC(O)C(O)C2O[C@@H]2O[C@H](CO)[C@@H](O)[C@H](O)[C@H]2O)c2ccccc12 (some centres not stated)
inactive: outcome (HaCat [1]) | outcome (KB-3-1) | max response (NIH3T3 [2]) 2.49% | Potency (HACAT [3]) | Potency (C33A) | Potency (CAOV3) | Potency (CASKI) | Potency (Es-2) | Potency (HeLa) | Potency (Hek293T [6]) | Potency (JEG-3) | Potency (OV90)

CC1(C)CCC(C)(C)c2cc(C3(c4ccc(C(=O)O)cc4)OCCO3)ccc21
inactive: outcome (HaCat [1]) | max response (KB-3-1) 9.31% | max response (NIH3T3 [2]) -24.2% | Potency (HACAT [3]) | Potency (C33A) | Potency (CAOV3) | Potency (CASKI) | Potency (Es-2) | Potency (HeLa) | Potency (Hek293T [6]) | Potency (JEG-3) | Potency (OV90)

C=C(C)C1CCC(C)C12CC(O)C1(C)OC1C2OC(=O)C(N)CCC(=O)O (configuration not stated)
inactive: outcome (HaCat [1]) | max response (KB-3-1) 1.24% | max response (NIH3T3 [2]) 4.47% | Potency (HACAT [3]) | Potency (C33A) | Potency (CAOV3) | Potency (CASKI) | Potency (Es-2) | Potency (HeLa) | Potency (Hek293T [6]) | Potency (JEG-3) | Potency (OV90)

O=C1CCC(c2ccccc2)(C2CCN(Cc3ccc(I)cc3)CC2)C(=O)N1 (configuration not stated)
inactive: max response (HaCat [1]) -3.49% | max response (KB-3-1) -7.17%

OCc1ccc(O[C@@H]2O[C@H](CO)[C@@H](O)[C@H](O)[C@H]2O)cc1
inactive: outcome (HaCat [1]) | max response (KB-3-1) -3.37% | max response (NIH3T3 [2]) 2.54% | Potency (HACAT [3]) | Potency (C33A) | Potency (CAOV3) | Potency (CASKI) | Potency (Es-2) | Potency (HeLa) | Potency (Hek293T [6]) | Potency (JEG-3) | Potency (OV90)

C[C@H](CCC(=O)O)[C@H]1CC[C@H]2[C@@H]3C[C@H](O)[C@@H]4C[C@H](O)CC[C@]4(C)[C@H]3CC[C@]12C
inactive: outcome (HaCat [1]) | outcome (KB-3-1) | outcome (NIH3T3 [2]) | Potency (HACAT [3]) | outcome (NIH3T3 [5]) | Potency (C33A) | Potency (CAOV3) | Potency (CASKI) | Potency (Es-2) | Potency (HeLa) | Potency (Hek293T [6]) | Potency (JEG-3) | Potency (OV90)

Nc1nc2c(c(N3CCNCC3)n1)CCC1=C2[C@@H]2CCCC[C@@H]2O1
inactive: outcome (HaCat [1]) | max response (KB-3-1) -5.74% | max response (NIH3T3 [2]) -4.38% | Potency (HACAT [3]) | Potency (C33A) | Potency (CAOV3) | Potency (CASKI) | Potency (Es-2) | Potency (HeLa) | Potency (Hek293T [6]) | Potency (JEG-3) | Potency (OV90)

COc1c2cc(c(O)c1OC)-c1cc(ccc1O)CCC(O)CCCC2 (configuration not stated)
inactive: outcome (HaCat [1]) | outcome (KB-3-1) | max response (NIH3T3 [2]) -1.69% | Potency (HACAT [3]) | Potency (C33A) | Potency (CAOV3) | Potency (CASKI) | Potency (Es-2) | Potency (HeLa) | Potency (Hek293T [6]) | Potency (JEG-3) | Potency (OV90)

CCCC(=O)O[C@@H]1[C@@H]2[C@@H](OC(C)=O)[C@]3(C)C(=O)[C@H]4[C@@H](OC(C)=O)C(C)(C)C[C@H]4[C@]3(C)C(=O)[C@@]2(OC(C)=O)C[C@@H]1C
inactive: outcome (HaCat [1]) | max response (KB-3-1) 8.81% | outcome (NIH3T3 [2]) | Potency (HACAT [3]) | outcome (NIH3T3 [5]) inactive [at 17.4 µM] | Potency (C33A) | Potency (CAOV3) | Potency (CASKI) | Potency (Es-2) | Potency (HeLa) | Potency (Hek293T [6]) | Potency (JEG-3) | Potency (OV90)

COc1ccc([C@@]2(O)c3c(ccc(CC=C(C)C)c3O)NC(=O)[C@@H]2OC)cc1
inactive: outcome (HaCat [1]) | max response (KB-3-1) 8.3% | max response (NIH3T3 [2]) 4.4% | Potency (HACAT [3]) | outcome (HEK293T [4]) | Potency (C33A) | Potency (CAOV3) | Potency (CASKI) | Potency (Es-2) | Potency (HeLa) | Potency (Hek293T [6]) | Potency (OV90)

CNC(C)C(=O)NC(C(=O)N1CCCC1c1nc(C(=O)c2ccc(F)cc2)cs1)C1CCCCC1 (configuration not stated)
inactive: outcome (HaCat [1]) inactive; activator | max response (KB-3-1) -9.35% | outcome (NIH3T3 [2]) | Potency (HACAT [3]) | outcome (NIH3T3 [5]) | Potency (C33A) | Potency (CASKI) | Potency (Es-2) | Potency (HeLa) | Potency (Hek293T [6]) | Potency (JEG-3) | Potency (OV90)

CN1CCN(C(=O)c2ccc3cc(CCNc4ncnc5ccc(C#N)cc45)ccc3c2)CC1
inactive: outcome (HaCat [1]) | max response (KB-3-1) -26.4% | max response (NIH3T3 [2]) -2.38% | Potency (HACAT [3]) | Potency (C33A) | Potency (CAOV3) | Potency (CASKI) | Potency (Es-2) | Potency (HeLa) | Potency (Hek293T [6])
